# Reference: the supplement of paper PMC8728848
# The full list was thinned out, with the strongest signals kept by preference.
# B1: Mg1lysM (Mycosphaerella graminicola) (protein)
# chain: QRNPITITPQFDCGATNSQQYVARSGDTLTKIAQEIYHDVVGVCDIARANNLADPNRIDAGTPYTIPINCQTYDRNSCL
# B2: RfpC (Mycobacterium tuberculosum), O07747 (protein)
# chain: MHHHHHHSSGRENLYFQGHMASKSAMAAGLVTASMSLSTAVAHAGPSPNWDAVAQCESGGNWAANTGNGKYGGLQFKPATWAAFGGVGNPAAASREQQIAVANRVLAEQGLDAWPTCGAASGLPIALWSKPAQGIKGS
# Columns and labels:
# Test in all cases: glycan array binding signal (z-score within array); higher = stronger binding
# Settings in all cases: glycan notation: IUPAC condensed, linker removed
# [1] = biological target: Fuc(a1-2)Gal(b1-3)GlcNAc(b1-3)Gal(b1-4)Glc
# Outline: (§1)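 Glycan array data were curated from 3228 arrays in the Consortium for Functional Glycomics database and kept only where the protein sequence was available. Glycan names were converted to IUPAC-condensed notation, and columns mapping to the same glycan were averaged. The binding signal is a within-array Z-score, averaged across arrays of the same protein sequence at different concentrations or buffers and across linkers. Negative Z-scores can be read as non-binding.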
# [2] = biological target: Fuc(a1-2)Gal(b1-3)[Fuc(a1-4)]GlcNAc(b1-3)[Gal(b1-4)GlcNAc(b1-6)]Gal(b1-4)Glc
# Outline: as §1
# Fuc(a1-2)Gal(b1-4)Glc = biological target: Fuc(a1-2)Gal(b1-4)Glc
# Outline: as §1
# [3] = biological target: Fuc(a1-2)Gal(b1-4)GlcNAc(b1-3)Gal(b1-4)GlcNAc(b1-2)Man(a1-3)[Fuc(a1-2)Gal(b1-4)GlcNAc(b1-3)Gal(b1-4)GlcNAc(b1-2)Man(a1-6)]Man(b1-4)GlcNAc(b1-4)GlcNAc
# Outline: as §1
# [4] = biological target: Fuc(a1-2)Gal(b1-4)[Fuc(a1-3)]GlcNAc(b1-2)Man(a1-3)[Fuc(a1-2)Gal(b1-4)[Fuc(a1-3)]GlcNAc(b1-2)Man(a1-6)]Man(b1-4)GlcNAc(b1-4)[Fuc(a1-6)]GlcNAc
# Outline: as §1
# [5] = biological target: Fuc(a1-2)Gal3S(b1-4)GlcNAc
# Outline: as §1
# [6] = biological target: Fuc(a1-2)[GalNAc(a1-3)]Gal(b1-4)GlcNAc(b1-2)Man(a1-3)[Fuc(a1-2)[GalNAc(a1-3)]Gal(b1-4)GlcNAc(b1-2)Man(a1-6)]Man(b1-4)GlcNAc(b1-4)[Fuc(a1-6)]GlcNAc
# Outline: as §1
# [7] = biological target: Fuc(a1-3)[Gal3S(b1-4)]GlcNAc
# Outline: as §1
# Fuc(a1-4)GlcNAc = biological target: Fuc(a1-4)GlcNAc
# Outline: as §1
# Gal(a1-3)Gal = biological target: Gal(a1-3)Gal
# Outline: as §1
# [8] = biological target: Gal(a1-3)Gal(b1-3)[Fuc(a1-4)]GlcNAc(b1-2)Man(a1-3)[Gal(a1-3)Gal(b1-3)[Fuc(a1-4)]GlcNAc(b1-2)Man(a1-6)]Man(b1-4)GlcNAc(b1-4)GlcNAc
# Outline: as §1
# [9] = biological target: Gal(a1-4)Gal(b1-4)GlcNAc(b1-2)Man(a1-3)[Gal(a1-4)Gal(b1-4)GlcNAc(b1-2)Man(a1-6)]Man(b1-4)GlcNAc(b1-4)GlcNAc
# Outline: as §1
# Gal(a1-6)Glc = biological target: Gal(a1-6)Glc
# Outline: as §1
# Gal(b1-3)Gal = biological target: Gal(b1-3)Gal
# Outline: as §1
# [10] = biological target: Gal(b1-3)GlcNAc(b1-2)Man(a1-3)[GlcNAc(b1-4)][Gal(b1-3)GlcNAc(b1-2)Man(a1-6)]Man(b1-4)GlcNAc(b1-4)GlcNAc
# Outline: as §1
# [11] = biological target: Gal(b1-3)GlcNAc(b1-3)Gal(b1-4)GlcNAc(b1-2)[Gal(b1-3)GlcNAc(b1-3)Gal(b1-4)GlcNAc(b1-6)]Man(a1-6)[Gal(b1-3)GlcNAc(b1-3)Gal(b1-4)GlcNAc(b1-2)Man(a1-3)]Man(b1-4)GlcNAc(b1-4)[Fuc(a1-6)]GlcNAc
# Outline: as §1
# [12] = biological target: Gal(b1-3)GlcNAc(b1-6)[Gal(b1-3)]GalNAc
# Outline: as §1
# [13] = biological target: Gal(b1-4)GlcNAc(b1-2)Man(a1-6)Man(b1-4)GlcNAc(b1-4)GlcNAc
# Outline: as §1
# Gal6S(b1-4)GlcNAc = biological target: Gal6S(b1-4)GlcNAc
# Outline: as §1
# GalNAc(a1-3)GalNAc = biological target: GalNAc(a1-3)GalNAc
# Outline: as §1
# [14] = biological target: GalNAc3S(b1-4)[Fuc(a1-3)]GlcNAc
# Outline: as §1
# [15] = biological target: Glc(a1-4)Glc(a1-4)Glc(a1-4)Glc
# Outline: as §1
# GlcA(b1-6)Gal = biological target: GlcA(b1-6)Gal
# Outline: as §1
# [16] = biological target: GlcNAc(a1-4)Gal(b1-4)GlcNAc(b1-3)Gal(b1-4)Glc
# Outline: as §1
# [17] = biological target: GlcNAc(b1-2)Man(a1-3)[GlcNAc(b1-2)Man(a1-6)]Man(b1-4)GlcNAc(b1-4)GlcNAc
# Outline: as §1
# [18] = biological target: GlcNAc(b1-2)[GlcNAc(b1-4)]Man(a1-3)[GlcNAc(b1-4)][GlcNAc(b1-2)[GlcNAc(b1-6)]Man(a1-6)]Man(b1-4)GlcNAc(b1-4)[Fuc(a1-6)]GlcNAc
# Outline: as §1
# [19] = biological target: GlcNAc(b1-3)Gal(b1-4)GlcNAc(b1-2)[GlcNAc(b1-3)Gal(b1-4)GlcNAc(b1-6)]Man(a1-6)[GlcNAc(b1-3)Gal(b1-4)GlcNAc(b1-2)Man(a1-3)]Man(b1-4)GlcNAc(b1-4)GlcNAc
# Outline: as §1
# [20] = biological target: GlcNAc(b1-3)Gal(b1-4)GlcNAc(b1-3)Gal(b1-4)GlcNAc(b1-3)Gal(b1-4)GlcNAc(b1-2)Man(a1-3)[GlcNAc(b1-3)Gal(b1-4)GlcNAc(b1-3)Gal(b1-4)GlcNAc(b1-3)Gal(b1-4)GlcNAc(b1-2)Man(a1-6)]Man(b1-4)GlcNAc(b1-4)[Fuc(a1-6)]GlcNAc
# Outline: as §1
# GlcNAc(b1-3)Man = biological target: GlcNAc(b1-3)Man
# Outline: as §1
# [21] = biological target: GlcNAc(b1-4)GlcNAc(b1-4)GlcNAc
# Outline: as §1
# [22] = biological target: Gal(b1-4)GalNAc(b1-3)[Fuc(a1-2)]Gal(b1-4)GlcNAc
# Outline: as §1
# Gal(b1-4)Glc = biological target: Gal(b1-4)Glc
# Outline: as §1
# Gal(b1-4)Glc6S = biological target: Gal(b1-4)Glc6S
# Outline: as §1
# [23] = biological target: Gal(b1-4)GlcNAc(b1-3)Gal(b1-4)[Fuc(a1-3)]GlcNAc(b1-3)Gal(b1-4)[Fuc(a1-3)]GlcNAc
# Outline: as §1
# [24] = biological target: Gal(b1-4)GlcNAc(b1-6)GalNAc
# Outline: as §1
# Gal4S(b1-4)GlcNAc = biological target: Gal4S(b1-4)GlcNAc
# Outline: as §1
# [25] = biological target: GalNAc(b1-3)Gal(a1-4)Gal(b1-4)GlcNAc
# Outline: as §1
# GlcNAc(b1-3)Gal = biological target: GlcNAc(b1-3)Gal
# Outline: as §1
# Kdn(a2-3)Gal(b1-4)GlcNAc = biological target: Kdn(a2-3)Gal(b1-4)GlcNAc
# Outline: as §1
# [26] = biological target: Man(a1-2)Man(a1-2)Man(a1-3)Man
# Outline: as §1
# [27] = biological target: Man(a1-2)Man(a1-3)[Man(a1-2)Man(a1-6)]Man(a1-6)[Man(a1-2)Man(a1-2)Man(a1-3)]Man(b1-4)GlcNAc(b1-4)GlcNAc
# Outline: as §1
# Man(a1-6)Man = biological target: Man(a1-6)Man
# Outline: as §1
# Neu5Ac(a2-3)Gal = biological target: Neu5Ac(a2-3)Gal
# Outline: as §1
# [28] = biological target: Neu5Ac(a2-3)Gal(b1-3)GalNAc(b1-4)[Neu5Ac(a2-3)]Gal(b1-4)Glc
# Outline: as §1
# [29] = biological target: Neu5Ac(a2-3)Gal(b1-4)[Fuc(a1-3)]GlcNAc(b1-3)Gal(b1-4)[Fuc(a1-3)]GlcNAc(b1-3)Gal(b1-4)[Fuc(a1-3)]GlcNAc
# Outline: as §1
# [30] = biological target: Neu5Ac(a2-3)[Neu5Ac(a2-6)]GalNAc
# Outline: as §1
# Neu5Ac(a2-6)Gal(b1-4)Glc = biological target: Neu5Ac(a2-6)Gal(b1-4)Glc
# Outline: as §1
# [31] = biological target: Neu5Ac(a2-6)Gal(b1-4)GlcNAc(b1-2)Man(a1-3)[Gal(b1-4)GlcNAc(b1-2)Man(a1-6)]Man(b1-4)GlcNAc(b1-4)GlcNAc
# Outline: as §1
# Neu5Gc(a2-6)GalNAc = biological target: Neu5Gc(a2-6)GalNAc
# Outline: as §1
# [32] = biological target: Neu5Gc(b2-6)Gal(b1-4)GlcNAc
# Outline: as §1
binder,measurement,setting,value
B1,glycan array binding signal (z-score),[1],-0.073
same,glycan array binding signal (z-score),[2],-0.074
same,glycan array binding signal (z-score),Fuc(a1-2)Gal(b1-4)Glc,-0.06
same,glycan array binding signal (z-score),[3],-0.081
same,glycan array binding signal (z-score),[4],0.076
same,glycan array binding signal (z-score),[5],-0.038
same,glycan array binding signal (z-score),[6],-0.079
same,glycan array binding signal (z-score),[7],-0.075
same,glycan array binding signal (z-score),Fuc(a1-4)GlcNAc,-0.078
same,glycan array binding signal (z-score),Gal(a1-3)Gal,-0.086
same,glycan array binding signal (z-score),[8],-0.048
same,glycan array binding signal (z-score),[9],-0.061
same,glycan array binding signal (z-score),Gal(a1-6)Glc,-0.075
same,glycan array binding signal (z-score),Gal(b1-3)Gal,-0.061
same,glycan array binding signal (z-score),[10],0.125
same,glycan array binding signal (z-score),[11],0.02
same,glycan array binding signal (z-score),[12],-0.054
same,glycan array binding signal (z-score),[13],-0.083
same,glycan array binding signal (z-score),Gal6S(b1-4)GlcNAc,-0.051
same,glycan array binding signal (z-score),GalNAc(a1-3)GalNAc,0.308
same,glycan array binding signal (z-score),[14],0.01
same,glycan array binding signal (z-score),[15],-0.073
same,glycan array binding signal (z-score),GlcA(b1-6)Gal,-0.062
same,glycan array binding signal (z-score),[16],-0.084
same,glycan array binding signal (z-score),[17],-0.057
same,glycan array binding signal (z-score),[18],-0.071
same,glycan array binding signal (z-score),[19],-0.06
same,glycan array binding signal (z-score),[20],-0.081
same,glycan array binding signal (z-score),GlcNAc(b1-3)Man,-0.057
same,glycan array binding signal (z-score),[21],16.5
B2,glycan array binding signal (z-score),[1],0.546
same,glycan array binding signal (z-score),Fuc(a1-4)GlcNAc,-1.09
same,glycan array binding signal (z-score),[22],3.48
same,glycan array binding signal (z-score),Gal(b1-4)Glc,-0.11
same,glycan array binding signal (z-score),Gal(b1-4)Glc6S,4.01
same,glycan array binding signal (z-score),[23],-0.25
same,glycan array binding signal (z-score),[24],-0.822
same,glycan array binding signal (z-score),Gal4S(b1-4)GlcNAc,0.815
same,glycan array binding signal (z-score),[25],3.74
same,glycan array binding signal (z-score),GlcNAc(b1-3)Gal,-0.187
same,glycan array binding signal (z-score),Kdn(a2-3)Gal(b1-4)GlcNAc,-0.421
same,glycan array binding signal (z-score),[26],2.92
same,glycan array binding signal (z-score),[27],-0.745
same,glycan array binding signal (z-score),Man(a1-6)Man,-0.622
same,glycan array binding signal (z-score),Neu5Ac(a2-3)Gal,0.641
same,glycan array binding signal (z-score),[28],-0.923
same,glycan array binding signal (z-score),[29],-0.798
same,glycan array binding signal (z-score),[30],0.475
same,glycan array binding signal (z-score),Neu5Ac(a2-6)Gal(b1-4)Glc,0.057
same,glycan array binding signal (z-score),[31],-0.731
same,glycan array binding signal (z-score),Neu5Gc(a2-6)GalNAc,1.8
same,glycan array binding signal (z-score),[32],3.14
